This passage reports Potency results from PubChem BioAssay (Tox21).

Values joined by “and” are separate entries in the source; they are usually repeats but may differ in a detail not shown here. Equal entries are not always repeated. Inconclusive results are not listed. More than one record can exist for a structure, and the calls need not agree. Active and inactive are the calls of the source. Unless noted, calls follow the shape of the dose curve; as a rule, active = well fitted curve in the direction sought with a large enough effect in the repeat runs; inconclusive = weak or mixed curves; inactive = no such curve, though single readings can be large; an effect the other way counts as inactive or inconclusive.

Assay [1] can be described thus: qHTS assay to identify small molecule agonists of the vitamin D receptor (VDR) signaling pathway - cell viability counter screen (AID 743224). Also: nearly all actives have a fitted effect of over 50% in size. Also: potency is read from the fitted curve at half-maximal effect. In short, it runs like this:
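Cytotoxicity counter screen: VDR-bla cells, 16 h compound exposure at 37C, 5% CO2; CellTiter-Glo luminescence, 30 min RT, same wells as bla read.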
(In general: In qHTS, concentration-response curves come from the screen itself.)

Assay [2] can be described thus: qHTS assay to identify small molecule antagonists of the vitamin D receptor (VDR) signaling pathway - cell viability counter screen (AID 743225). Also: nearly all actives have a fitted effect of over 50% in size. Also: potency is read from the fitted curve at half-maximal effect. An outline of the steps:
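Cells (VDR-UAS-bla HEK 293T) are plated, rested 4 h at 37C, dosed with compound and 3 nM final 1-alpha,25-dihydroxy vitamin D3, and incubated 16 h. Viability is taken from CellTiter-Glo luminescence in the reporter wells.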

A short description of assay [3]: qHTS assay to identify small molecule agonists of the NFkB signaling pathway - cell viability counter screen (AID 1159515; calls by dose curve; also: nearly all actives have a fitted effect of over 55% in size; also: potency is read from the fitted curve at half-maximal effect). In short, it runs like this: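 ME-180 NFkB-bla cells, 2,000/well; overnight attach; compound 5 hr, 37 C/5% CO2; LiveBLAzer substrate 1.5 hr RT; then CellTiter-Glo in same wells, 30 min RT, luminescence read.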
A short description of assay [4]: qHTS assay to identify small molecule agonists of the endoplasmic reticulum stress response signaling pathway (AID 1159516; active = well fitted activation curve with a large enough effect in the signal ratio in the repeat runs, not every such curve was filed as active; the % refers to the signal ratio). An outline of the steps:
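HeLa ESRE-bla reporter line; cpd 5 h, 37 C/5% CO2; LiveBLAzer B/G FRET substrate 2 h RT; ex 405, em 460/530 nm.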

Assay [5] can be described thus: qHTS assay to identify small molecule antagonists of the retinoid-related orphan receptor gamma (ROR-gamma) signaling pathway - cell viability counter screen (AID 1159520). Also: nearly all actives have a fitted effect of over 50% in size. Also: potency is read from the fitted curve at half-maximal effect. In short, it runs like this:
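Tet-on ROR gamma CHO cells were given compounds for 2 hr, then doxycycline hyclate at 1 uM final, and incubated 16 hr at 37 C. Viability was measured as ATP content by CellTiter-Glo luminescence.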

In assay [6] the target is Nuclear receptor ROR-gamma (Homo sapiens) (UniProt P51449). The experiment in a line: qHTS assay to identify small molecule antagonists of the retinoid-related orphan receptor gamma (ROR-gamma) signaling pathway (AID 1159521; also: nearly all actives have a fitted effect of over 50% in size; also: potency is read from the fitted curve at half-maximal effect). In short, it runs like this:
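RORγ antagonism is scored from reduced reporter luminescence in Tet-on CHO cells. Induction used 1 uM final doxycycline hyclate for 16 h at 37 C, following a 2 h compound exposure.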

Assay [7] is described as follows: qHTS assay to identify small molecule agonists of the AP-1 signaling pathway (AID 1159526; calls by dose curve).
A short description of assay [8]: qHTS assay to identify small molecule agonists of the RXR signaling pathway - cell viability counter screen (AID 1159529). Also: nearly all actives have a fitted effect of over 50% in size. Also: potency is read from the fitted curve at half-maximal effect. An outline of the steps: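 Cell viability is measured by CellTiter-Glo luminescence, 30 min at room temperature, in wells already read for beta-lactamase. Engineered HEK 293T cells (RXR-alpha-UAS-bla) are dosed 16 hr at 37 C. Tetraoctyl ammonium bromide serves as positive control.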

Assay [9] is described as follows: qHTS assay to identify small molecule antagonists of the retinoid acid receptor (RAR) signaling pathway - cell viability counter screen (AID 1159551). Also: nearly all actives have a fitted effect of over 35% in size. Also: potency is read from the fitted curve at half-maximal effect. In short, it runs like this:
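C3RL4 RARE-luciferase line; cpds + retinol 1 uM final, 6 h, 37 C/5% CO2; CellTiter-Glo ATP luminescence, 30 min RT.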

Assay [10] is described as follows: qHTS assay to identify small molecule antagonists of the retinoic acid receptor (RAR) signaling pathway (AID 1159552; also: nearly all actives have a fitted effect of over 50% in size; also: potency is read from the fitted curve at half-maximal effect). In short, it runs like this:
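Quantitative HTS in C3RL4 RARE-luciferase reporter cells. Compounds were added with 1 uM (final) retinol; luminescence was read after 6 hr.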

The nature of assay [11]: qHTS assay to identify small molecule agonists of the retinoic acid receptor (RAR) signaling pathway (AID 1159553). Also: potency is read from the fitted curve at half-maximal effect. In short, it runs like this: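 RARE-luc C3RL4 cells; overnight attachment 37 C/5% CO2; compound (DMSO) 6 hr; luciferase reagent, 30 min RT; luminescence read-out.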
A short description of assay [12]: qHTS assay to identify small molecule agonists of the AP-1 signaling pathway - cell viability counter screen (AID 1159525; calls by dose curve; also: nearly all actives have a fitted effect of over 55% in size; also: potency is read from the fitted curve at half-maximal effect). An outline of the steps: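 Same-well cytotoxicity counter screen of the Tox21 10K library in ME-180 cells. The readout is ATP-dependent luminescence after 5 h compound treatment. Data are normalised to DMSO and tetra n-octyl ammonium bromide controls.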

Assay [13] in a line: qHTS assay to identify small molecule agonists of the endoplasmic reticulum stress response signaling pathway - cell viability counter screen (AID 1159517; calls by dose curve; also: nearly all actives have a fitted effect of over 50% in size; also: potency is read from the fitted curve at half-maximal effect). In short, it runs like this:
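Steps: seed 1,500 ESRE-bla HeLa cells per well; incubate overnight at 37 C, 5% CO2; add compounds in DMSO for 5 hr; run FRET substrate 2 hr RT; add CellTiter-Glo, wait 30 min, read luminescence.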

The target of assay [14] is Retinoic acid receptor RXR-alpha (Homo sapiens) (UniProt P19793). Nature of the assay: qHTS assay to identify small molecule agonists of the RXR signaling pathway (AID 1159527; calls by dose curve; also: nearly all actives have a fitted effect of over 35% in size). In short, it runs like this: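 qHTS of the Tox21 10K library in GeneBLAzer RXR-alpha HEK 293T cells carrying a beta-lactamase reporter […]; 16 hr treatment, 9-cis retinoic acid as agonist control, FRET read-out.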
Retinoic acid receptor RXR-alpha (Homo sapiens), sequence (P19793 whole entry, looked up): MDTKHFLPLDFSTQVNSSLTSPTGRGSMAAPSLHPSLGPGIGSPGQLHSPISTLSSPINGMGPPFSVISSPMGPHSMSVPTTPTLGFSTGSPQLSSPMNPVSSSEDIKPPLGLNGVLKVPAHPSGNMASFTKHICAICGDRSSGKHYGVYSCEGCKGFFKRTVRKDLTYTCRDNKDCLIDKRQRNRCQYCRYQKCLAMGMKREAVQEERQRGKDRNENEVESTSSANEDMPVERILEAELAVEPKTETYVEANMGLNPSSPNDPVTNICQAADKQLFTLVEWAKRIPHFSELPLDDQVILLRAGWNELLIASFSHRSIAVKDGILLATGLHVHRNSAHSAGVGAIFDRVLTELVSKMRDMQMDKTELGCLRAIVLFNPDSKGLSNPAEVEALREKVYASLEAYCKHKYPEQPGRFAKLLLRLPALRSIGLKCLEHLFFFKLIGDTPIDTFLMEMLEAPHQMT

Turning to `CCC1(CCC(C)C)C(=O)NC(=O)NC1=O`, the Potency result in assay [1], in assay [2], in assay [3], in assay [4], in assay [5] and in assay [6] was “inactive” each time. Moreover, the Potency entry in assay [7], in [8], in assay [9], in assay [10] and in assay [11] was “inactive” in each case.
As to `CC(C)(C#N)C(C)(C)C#N`, the Potency result in [1], in [2], in [3], in [4], in assay [5] and in assay [12] was “inactive” in each case. Also, the Potency result in assay [7], in [8] and in assay [9] was “inactive” each time.
For `NNCCO`, the Potency entry in assay [1], in assay [2], in assay [3], in assay [4], in assay [5] and in assay [6] was “inactive” in each case. The Potency result in assay [7], in assay [9] and in [10] was “inactive” throughout.
As for `O=C(CCl)CCl`, the Potency entry in assay [1], in [2], in assay [3], in assay [12], in [8] and in assay [9] was “inactive” in each case. In addition, the Potency is 5.45 µM (active) in assay [5]; 14.2 µM (active) and 12.2 µM (active) in assay [6].
Turning to `O=C1c2ccccc2C(=O)N1SC(Cl)(Cl)Cl`, the Potency in [1] was 19.2 µM (active) and 6.92 µM (active); in assay [2] it was 34.2 µM (active); in assay [5], 30.2 µM (active) and 21.7 µM (active); in [6], 6.03 µM (active) and 7.7 µM (active); in assay [9], 53.7 µM (active) and 30.6 µM (active); in [10], 17 µM (active) and 15.4 µM (active). Also, the Potency result in [3], in [13], in assay [12] and in [8] was “inactive” in each case.
As for `CCCCNC(=O)OCC#CI`, the Potency in assay [1] was 48.7 µM (active) and 43.6 µM (active); in assay [5], 54.2 µM (active) and 17.2 µM (active); in assay [12] it was 54.7 µM (active); in [9], 68.2 µM (active); in [10], 43.1 µM (active) and 54.5 µM (active). The Potency result in assay [2] and in assay [3] was “inactive” throughout.
`CC(Oc1cccc(Cl)c1)C(=O)O` (centres undefined): the Potency result in [2], in assay [3], in assay [4], in assay [5], in assay [6] and in assay [12] was “inactive” each time. Besides, the Potency result in assay [7], in [8], in assay [9], in [10] and in assay [11] was “inactive” throughout.
In the case of `Nc1cccc2ccccc12`, the Potency result in assay [2], in assay [3], in assay [5], in [14], in [8] and in [9] was “inactive” throughout.
`CCCCCCCCCCCC[N+](C)(C)CCOc1ccccc1`: the Potency in assay [1] was 24.6 µM (active) and inactive; in [2], 21.9 µM (active) and 21.3 µM (active); in assay [3], 13.8 µM (active) and inactive; in assay [13], 15.5 µM (active) and 19 µM (active); in assay [5], 61.1 µM (active); in [6], 27.3 µM (active). In addition, the Potency in assay [8] was 8.71 µM (active) and 12 µM (active); in assay [9] it was 61.1 µM (active).
`COc1cc(C[C@@H](C)N)c(OC)cc1Br`: the Potency result in [3], in [4], in assay [5], in assay [12], in [7] and in assay [8] was “inactive” throughout. The Potency result in assay [9], in [10] and in assay [11] was “inactive” in each case.
On to `Nc1ccccc1C(=O)OCCc1ccccc1`, for which the Potency result in [1], in assay [2], in [3], in assay [4], in [5] and in [6] was “inactive” each time. In addition, the Potency result in assay [12], in assay [7], in assay [8] and in assay [10] was “inactive” each time. Moreover, the Potency in assay [11] was 173 nM (active) and 122 nM (active).
Take `O=C(O)c1cc(I)cc(I)c1I`: the Potency result in assay [1], in assay [2], in [3], in [4], in assay [5] and in assay [6] was “inactive” in each case. Further, the Potency result in assay [7], in assay [8], in [9], in assay [10] and in assay [11] was “inactive” each time.
Regarding `CCCCCCCCn1sccc1=O`, the Potency is 873 nM (active) and 1.15 µM (active) in assay [1]; 19.5 µM (active) and 22.9 µM (active) in assay [2]; 49.1 µM (active) and 3.63 µM (active) in assay [3]; 24.4 µM (active) and 9.05 µM (active) in assay [5]; 6.13 µM (active) and 9.05 µM (active) in assay [6]; 5.51 µM (active) and 5.13 µM (active) in assay [12]. In addition, the Potency is 1.95 µM (active) and 2.04 µM (active) in [8]; 68.7 µM (active) and 64.1 µM (active) in assay [9].
Take `CCOP(=S)(S)OCC`: the Potency result in assay [1], in assay [2], in assay [3], in assay [4], in assay [5] and in [6] was “inactive” each time. Moreover, the Potency entry in assay [12], in [7], in assay [8], in [9] and in assay [10] was “inactive” each time.
Turning to `CCCCOC(=O)CCC(=O)OCCCC`, the Potency entry in assay [2], in assay [3], in assay [4], in [5], in assay [12] and in assay [7] was “inactive” each time. For the same molecule, the Potency entry in [14], in [8], in assay [9], in [10] and in assay [11] was “inactive” throughout.
With `COc1cc(CC#N)cc(OC)c1OC`, the Potency result in [1], in assay [2], in [3], in [4], in assay [5] and in assay [12] was “inactive” in each case. Further, the Potency result in assay [7], in [8] and in assay [9] was “inactive” each time.
Turning to `CC(C)[C@@H](C(=O)O[C@@H](C#N)c1cccc(Oc2ccccc2)c1)c1ccc(Cl)cc1`, the Potency entry in assay [1], in assay [2], in [3], in assay [13], in [5] and in [12] was “inactive” throughout. The Potency result in assay [8] and in assay [9] was “inactive” in each case. Moreover, the Potency in [6] is 17.5 µM (active).
Regarding `CC[N+]1(C)CCCC(OC(=O)C(O)(c2ccccc2)c2ccccc2)C1` (centres undefined), the Potency result in assay [1], in [2], in assay [3], in assay [4], in assay [5] and in assay [12] was “inactive” each time. For the same molecule, the Potency entry in assay [7], in assay [14], in assay [8], in assay [9] and in assay [11] was “inactive” throughout.
In the case of `CCCN(CCOc1c(Cl)cc(Cl)cc1Cl)C(=O)n1ccnc1`, the Potency entry in assay [3], in [13], in assay [5], in [12], in [7] and in assay [8] was “inactive” in each case. Moreover, the Potency result in [9], in assay [10] and in assay [11] was “inactive” throughout.
In the case of `CCOP(=S)(OCC)SCSc1cc(Cl)ccc1Cl`, the Potency entry in assay [1], in assay [2], in assay [3], in [4], in assay [5] and in [6] was “inactive” each time. Also, the Potency entry in assay [12], in assay [7], in assay [9], in assay [10] and in assay [11] was “inactive” each time.
